The results in this text go back to PubChem BioAssay (NCI).

This is part of a sample that, as a whole, favours compounds with a hit. Of some 83,000 tested, about 20% had one in any assay.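 How to read the values: 0–100, growth inhibition (40 = 60% inhibited); 0, no net growth; -100 to 0, cell death (-40 = 40% of starting cells died; -100 = all dead).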 Calls of active or inactive are those of the source. Rule for the calls: active = growth percent below 10; inactive = the rest.

For this assay, the system named is MALME-3M melanoma. Description: NCI-60 one-dose screen, 48 h (100 = growth as untreated, 0 = no growth, -100 = all killed). The conditions noted are these: 10 µM unless noted.
With `OC(c1ccccc1)c1nnc(SCc2ccccc2)n1Cc1ccccc1` (centres undefined), the growth is 77.3% (inactive). As to `COc1ccc(/C=C2\SC(=Nc3ccccc3)NC2=O)cc1`, the growth is -86% (active).

Consider `COc1ccc(-n2c(C(O)c3ccccc3)nn(CN3CCOCC3)c2=S)cc1` (centres undefined), for which the growth is 104% (inactive). On to `CN(O)c1nc(N(C)O)nc(N2CCOCC2)n1`, for which the growth is 48.5% (inactive). For the compound `O=C(NC(=S)Nc1cccc(NC(=S)NC(=O)c2ccccc2)c1)c1ccccc1`, the growth is 55.3% (inactive). The figure for `Cn1c2c(c(=O)[nH]c1=O)NC1=C(C(=O)c3ccccc31)C1(C=C(O)c3ccccc31)N2` (centres undefined) is 124% (inactive); for `Nc1nc(Nc2cccc(F)c2)nc2ccccc12` it is 57.2% (inactive); for `COc1cc(OC)cc(N2C(=O)N(Cc3ccc(C(C)(C)C)cc3)c3ccccc3S2(=O)=O)c1` it is 64% (inactive). Turning to `CC/C=C\C[C@H](O)C/C=C1/C(=O)C=C[C@@H]1C/C=C\CCCC(=O)OCCS(=O)(=O)c1ccccc1`, the growth is 63.7% (inactive). On to `COc1ccc(C2Nc3ncnc(N)c3N=C3c4ccccc4C(=O)C32)cc1` (centres undefined), for which the growth was 101% (inactive). As to `O=CCCCC(O)C=O` (centres undefined), the growth is 104% (inactive). As to `COC(=O)/C(=C\c1c(-c2ccccc2)[nH]c2ccccc12)S(C)(=O)=O`, the growth was 74.1% (inactive).

On to `COc1ccc(-c2nsc3c2NC(=O)CC3c2ccsc2)cc1` (centres undefined), for which the growth was 43.6% (inactive). The figure for `FC(F)(F)c1cccc(Nc2nc(-c3ccccc3)nc3ncccc23)c1` is -83.1% (active); for `COC(=O)/C(=C\c1c(C)[nH]c2ccccc12)S(=O)(=O)c1ccccc1` it is 45.8% (inactive).

For `O=Nc1c(O)ccc2ccccc12.O=Nc1c(O)ccc2ccccc12.O=Nc1c([O-])ccc2ccccc12.[Fe+3]`, the growth was 95.8% (inactive). With `COc1cccc(C(=O)Cn2cc(/C=C(\C#N)S(=O)(=O)c3ccccc3)c3ccccc32)c1`, the growth was 108% (inactive). As to `CC(=O)O[C@@H]1/C=C/C(=O)N[C@@H](C)CCC/C=C/[C@@H]2CCC[C@H]21`, the growth was 117% (inactive). On to `CC(C)(C)c1ccc(C2CC(=O)C3=C(C2)Nc2ccccc2N(C(=O)c2ccccc2Cl)C3c2ccc(F)cc2)cc1` (centres undefined), for which the growth was -85% (active). As to `O=C1/C=C/[C@@H](O)[C@@H]2C[C@@H](O)C[C@H]2/C=C/CCCCO1`, the growth is 13.8% (inactive).

In the case of `CN1CCN(c2nc(Nc3ccc(O)cc3)nc3ccccc23)CC1`, the growth is 61.8% (inactive). For the compound `O=C(NN1C(=O)CSC1c1ccc(Cl)cc1)c1[nH]c2ccc(F)cc2c1-c1ccccc1` (centres undefined), the growth was 85.2% (inactive).

`CSc1nc2c(c(=O)n1C)N=C1c3ccccc3C(=O)C1C(c1ccccc1)N2` (centres undefined): the growth is 42.6% (inactive).

Turning to `CCCC(=O)CC(C)=O.CCCC(=O)CC(C)=O.[Cu]`, the growth was 89.9% (inactive). Turning to `N#C/C(=C\c1c(-c2ccccc2)[nH]c2ccccc12)S(=O)(=O)c1ccccc1`, the growth was 76.5% (inactive). To `O=C(Nc1ccc(Cl)cc1)c1cc2ccccc2cc1OP(=O)(O)O` belongs -16.3% (active); to `COc1ccc(/C=C2\N=C(c3ccccc3)N(c3ccc(-c4nc5ccc(C)cc5s4)cc3)C2=O)cc1`, 94.6% (inactive). `CSc1nc2c(c(=O)[nH]1)N=C1c3ccccc3C(=O)C1C(c1ccccc1)N2` (centres undefined): the growth is 34.8% (inactive). Turning to `CCOC(=O)c1c(Cl)c2c(n1Cc1ccccc1)-c1oncc1CCC2`, the growth is 42.3% (inactive). In the case of `COc1cc([C@@H]2NC(=O)NC(C)=C2C(=O)Nc2nc(-c3ccc(Cl)cc3)cs2)ccc1O`, the growth was 95.4% (inactive).

On to `N#C/C(=C\c1c(-c2ccccc2)[nH]c2ccccc12)C(=O)c1ccccc1`, for which the growth was 70.9% (inactive). As for `CCN(CC)c1cc(C)c2cc(NC(=O)c3cccc(OC)c3)ccc2n1`, the growth is 82.5% (inactive). As for `COc1nc2c(c(=O)n1C)N=C1c3ccccc3C(=O)C1C(c1ccccc1)N2` (centres undefined), the growth is 83.2% (inactive).

Regarding `CCOc1ccccc1CN1CCc2nc3cc(C(C)(C)C)[nH]n3c(=O)c2C1`, the growth was 107% (inactive). To `COc1ccc(-n2c(C(O)c3ccccc3)n[nH]c2=S)cc1` (centres undefined) belongs 94.9% (inactive); to `CC(=O)n1cc(-c2c[nH]c3ccccc23)c(-c2ccc(Cl)cc2)n1`, 87.2% (inactive); to `N#CC(C#N)=Cc1c(-c2ccccc2)[nH]c2ccccc12`, 81.3% (inactive). For `Nc1ccc(C2c3ccccc3Oc3ccccc32)cc1`, the growth is 106% (inactive). Regarding `COc1cc(C#N)cc2[nH]c(=O)oc12`, the growth is 89.8% (inactive).
